Bioassay records deposited in PubChem by National Center for Advancing Translational Sciences (NCATS).
The list is not random: actives were taken first. Their share in the collection is about 2.3%.
Tau FP inhib: qHTS for Inhibitors of Tau Fibril Formation, Fluorescence Polarization; Microtubule-associated protein tau (Homo sapiens), P10636; K18 P301L tau heparin fibrillization, Alexa594 FP, 6 h; Potency, µM (highest dose often 57.7 µM), without a hit: at the top dose activity, negative = inhibition, most hits filed as inhibitors; AID 1468, 2008; 280,000 tested, 0.39% active; further: potency means the concentration at half of the fitted maximal effect; nearly all actives have a fitted effect of over 55% in size
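Human K18 P301L fragment (15 uM unlabeled plus 0.24 uM Alexa 594-labeled) in 100 mM sodium acetate pH 7 with compound, aggregation induced by 20 uM heparin for 6 hr at 37 C. ThT (30 uM) added for 1 hr, then Alexa 594 FP read.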
Tau fluor counter: Counterscreen qHTS for Inhibitors of Tau Fibril Formation, Fluorescence Polarization. tau K18 P301L Alexa594 fluorescence, heparin fibrillization. Potency, µM (highest dose often 57.7 µM), without a hit: at the top dose activity change, negative = decrease. 280,000 tested, 0.93% active. AID 1463, 2008; further: potency means the concentration at half of the fitted maximal effect; nearly all actives have a fitted effect of over 55% in size
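Human K18 P301L tau (15 uM unlabeled plus 0.24 uM Alexa 594-labeled, final) in 100 mM sodium acetate pH 7 was mixed with compound and 20 uM heparin and incubated 6 hr at 37 C.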
USP1 inh: Inhibitors of USP1/UAF1: Primary Screen. recombinant USP1/UAF1, Ub-Rhodamine cleavage fluorescence. Potency, µM (titrated, usually from 57.1 µM), for the others: at the top dose activity change, negative = inhibition, hits mostly inhibitors. Ubiquitin carboxyl-terminal hydrolase 1 (Homo sapiens), O94782. 390,000 tested, 0.23% active; further: potency means the concentration at half of the fitted maximal effect; nearly all actives have a fitted effect of over 60% in size
Target sequence (O94782 whole entry, looked up): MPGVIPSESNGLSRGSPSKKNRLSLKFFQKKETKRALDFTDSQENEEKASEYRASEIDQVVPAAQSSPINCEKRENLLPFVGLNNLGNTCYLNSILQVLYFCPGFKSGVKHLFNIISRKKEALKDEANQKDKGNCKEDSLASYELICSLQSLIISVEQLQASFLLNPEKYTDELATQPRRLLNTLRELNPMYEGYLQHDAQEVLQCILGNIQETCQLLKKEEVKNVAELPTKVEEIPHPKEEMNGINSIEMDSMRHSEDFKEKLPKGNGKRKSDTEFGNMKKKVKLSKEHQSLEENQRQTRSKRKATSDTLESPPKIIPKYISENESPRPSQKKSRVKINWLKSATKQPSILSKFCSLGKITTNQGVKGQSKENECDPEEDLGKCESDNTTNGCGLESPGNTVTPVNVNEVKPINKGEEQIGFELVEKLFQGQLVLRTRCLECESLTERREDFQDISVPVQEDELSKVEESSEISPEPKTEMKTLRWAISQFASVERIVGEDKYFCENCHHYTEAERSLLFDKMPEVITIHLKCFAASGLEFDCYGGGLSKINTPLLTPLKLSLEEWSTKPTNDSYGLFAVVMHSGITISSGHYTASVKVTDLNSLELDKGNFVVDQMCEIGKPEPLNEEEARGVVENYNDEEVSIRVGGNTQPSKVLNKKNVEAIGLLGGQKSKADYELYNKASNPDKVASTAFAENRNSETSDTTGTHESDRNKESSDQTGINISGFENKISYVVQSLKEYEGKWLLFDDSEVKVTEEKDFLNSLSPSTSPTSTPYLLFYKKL
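USP1/UAF1 complex at 1 nM was preincubated with compound for 15 min at room temperature, then Ub-Rho substrate (150nM final) was added. Fluorescence (480/540 nm) was read kinetically, 6 reads every 60 seconds.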
Coupling enz: qHTS Assay for Inhibitors of Fructose-1,6-bisphosphate Aldolase from Giardia Lamblia: Coupling assay counterscreen | coupling enzyme system counterscreen, AmpLite Red fluorescence | activity change, negative = inhibition, % at 58.2 µM, hits read low | 290,000 tested, 0.67% active | AID 2472, 2010; in the data active means activity change below about -30%
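First, compound is pin-transferred into glyceraldehyde-3-phosphate coupling-enzyme reagent at 57.5 uM final and held 10 min at RT. Next, substrate, coupling system and AmpLite Red are added. After 20 min RT, fluorescence (525/598 nm) is read.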
Tau fibril ThT: qHTS for Inhibitors of Tau Fibril Formation, Thioflavin T Binding; Microtubule-associated protein tau (Homo sapiens), P10636; recombinant tau K18 P301L, heparin-induced fibrillization, ThT fluorescence; Potency, µM (titrated, usually from 57.4 µM), without a hit: at the top dose activity, negative = inhibition, hits mostly inhibitors; 270,000 tested, 2.1% active; further: potency means the concentration at half of the fitted maximal effect; nearly all actives have a fitted effect of over 55% in size
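Fibril formation assay: tau K18 P301L at 15 uM with trace Alexa 594 label, heparin inducer 20 uM, pH 7 sodium acetate buffer, 37 C for 6 hr; endpoint ThT signal.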
Numbers without * were called inactive; [ ] = dose if it differs, or a comment. Unless noted, the call rests on the fitted dose curve; in most records, active means well fitted curve in the direction sought with a large enough effect; inconclusive means small, poorly fitted or top-dose-only effect, or another doubt; inactive means no such curve, though single readings can be large; an effect the other way counts as inactive or inconclusive. On the % scale 0 is the no-effect control and ±100 the full control effect.

How did Cn1cc(-c2cc3n(n2)CCC(=O)N3CCCC(=O)NCc2ccc(F)cc2)c2ccccc21 do in these assays?
Tau FP inhib: -1.4%; Tau fluor counter: -23.1%; USP1 inh: 0.0%; Tau fibril ThT: 1.4%

How did C/C(=N\Nc1ccc(Cl)c(Cl)c1)c1ccc(-n2ccnc2)cc1 do in these assays?
Tau FP inhib: 2.2%; Tau fluor counter: 14.1µM*[quencher]; USP1 inh: -12.9%; Coupling enz: 0.5; Tau fibril ThT: inconclusive

How did COc1ccc(-c2[nH]c3ccccc3c2SCCNC(=O)c2cc3ccccc3oc2=O)cc1 do in these assays?
Tau FP inhib: 13.8%; Tau fluor counter: 11.2µM*[quencher]; USP1 inh: -4.5%; Coupling enz: -1.1; Tau fibril ThT: inconclusive

Results for CCc1ccc(NC(=O)Nc2ccc3c(c2)N(C)C(=O)CS3)cc1 ?
Tau FP inhib: inconclusive; Tau fluor counter: 17.8µM*[quencher]; USP1 inh: -20.8%; Coupling enz: 0.6; Tau fibril ThT: -18.1%

Results for COc1ccc(/C=N/Nc2cc(OC)ncn2)cc1 ?
Tau FP inhib: 3.4%; Tau fluor counter: -23.7%; USP1 inh: -0.2%; Coupling enz: -1.7; Tau fibril ThT: inconclusive

What do the screens show for `OCCNCC(O)CN1c2ccccc2Sc2ccccc21` (stereo not drawn)?
USP1 inh: -2.4%; Coupling enz: -1.0

How did Cc1ccc(NC(=O)CSc2[nH]c(=O)ncc2C)cc1 do in these assays?
Tau FP inhib: -2.7%; Tau fluor counter: -7.0%; USP1 inh: 8.4%; Tau fibril ThT: -9.7%

Results for CCOC(=O)/C(=C/C=C1\Sc2cc(C)c(C)cc2N1CC)C(C)=O ?
Tau FP inhib: 7.9%; Tau fluor counter: -28.2%; USP1 inh: 25.1µM*; Coupling enz: -0.8; Tau fibril ThT: 10µM*

What do the screens show for `CCc1ccc(-c2[nH]c3c(c2-c2sc(C)c(C(=O)OC)c2O)c(=O)n(C)c(=O)n3C)cc1`?
Tau FP inhib: 5.0%; Tau fluor counter: -6.1%; USP1 inh: 16.9%; Tau fibril ThT: -2.4%

What do the screens show for `COc1cc(CNc2ccc(O)cc2)cc(Br)c1OCc1ccccc1F`?
Tau FP inhib: inconclusive; Tau fluor counter: 12.6µM*[quencher]; USP1 inh: inconclusive; Coupling enz: -57.1*; Tau fibril ThT: 25.1µM*

Results for COc1ccc(OCc2cc(C(=O)N(C)C3CCOCC3)no2)c2ccccc12 ?
USP1 inh: inconclusive; Coupling enz: -36.8*

How did CCc1cccc(C)c1NC(=O)C(C)Sc1nc2c(c(=O)[nH]1)CCCC2 (stereo not drawn) do in these assays?
Tau FP inhib: -0.5%; Tau fluor counter: 9.4%; USP1 inh: -15.4%; Tau fibril ThT: 6.2%

Results for COc1cc2oc(=O)c(CC(=O)N3CCCCC3)c(C)c2cc1OC ?
Tau FP inhib: -2.2%; Tau fluor counter: -17.2%; USP1 inh: -20.7%; Tau fibril ThT: -12.5%

What do the screens show for `CC(=O)Nc1cccc(-c2csc(Nc3cc(C)ccn3)n2)c1`?
Tau FP inhib: 5.5%; Tau fluor counter: 17.8µM*[quencher]; USP1 inh: -10.8%; Coupling enz: 6.6; Tau fibril ThT: inconclusive

What do the screens show for `O=[N+]([O-])c1ccc(-c2nc3ccc([N+](=O)[O-])cc3[nH]2)cc1`?
Tau FP inhib: inconclusive; Tau fluor counter: inconclusive; USP1 inh: -8.2%; Coupling enz: -15.9; Tau fibril ThT: 2.82µM*

How did CCNc1ncc2nc(C)c(=O)n(C[C@H]3CCCO3)c2n1 do in these assays?
Coupling enz: -7.2

How did CCOC(=O)c1ccc(NC(=O)Nc2ccc3c(c2)OCCO3)cc1 do in these assays?
Tau FP inhib: inconclusive; Tau fluor counter: 12.6µM*[quencher]; USP1 inh: -14.6%; Coupling enz: -0.5; Tau fibril ThT: inconclusive

Results for CC(=O)c1ccc(NC(=O)Cn2c(=O)c3cccn3c3ccccc32)cc1 ?
Tau FP inhib: inconclusive; Tau fluor counter: inconclusive; USP1 inh: -11.5%; Tau fibril ThT: -8.1%
